From PubChem BioAssay (NCATS)
Calls of active or inactive are those of the source. Entries that show only a call come without a potency. Calls follow the shape of the dose curve; as a rule, active = well fitted cell-killing curve with a large enough effect; inconclusive = small, poorly fitted or top-dose-only effect; inactive = flat fitted curve, though single readings scatter.

Experiment: MultiTox-Fluor Cytotoxicity Assay - LYMP1-003 - Live Cells (AID 962)
Conditions: LYMP1-003 lymphoblastoid cells, MultiTox-Fluor live-cell protease fluorescence; series mostly up to 92.2 µM
From the text: NIH Chemical Genomics Center [NCGC]
NIH Molecular Libraries Screening Centers Network [MLSCN]
National Institutes of Environmental Health Sciences [NIEHS]
National Toxicology Program [NTP]
We have developed a 1536-well cell-based assay for quantitative high throughput screening (qHTS) against a number of cell lines to determine in vitro cytotoxicity of small molecules. This particular assay uses a human lymphoblastoid cell line (LYMP1-003) purchased from Coriell Institute.
NCGC Assay Protocol Summary:
The MultiTox-Fluor Cytotoxicity Assay (Promega) is a homogeneous method to simultaneously measure the relative number of live and dead cells in culture by detecting changes in cell membrane integrity. There are two fluorogenic peptide substrates in the assay reagent. Viable cells are determined when the cell-permeant substrate (GF-AFC) enters the cell and is cleaved by protease from live cells resulting in liberated fluorophore. This live-cell protease activity restricted to viable cells is proportional to cell number. The dead cells are determined by using fluorogenic cell-impermeant peptide substrate (bis-AAF-R110) which cleaved by dead cell proteases leaking from damaged cell membrane.
Using the MultiTox-Fluor Cytotoxicity Assay, the relative number of live cells was measured in the lymphoblastoid cell line with complete culture medium following compound treatment for 16 hours. The assay was performed in opaque black Kalypsys 1536-well plates. In the screen, tetraoctylammonium bromide was used as positive control. Library compounds were measured for their ability to cause acute toxicity in the cell line, as reflected by a decrease in live cell protease activity, in a concentration-dependent manner. […] AC50 values were determined from concentration-response data modeled with the standard Hill equation.
qHTS protocol for MultiTox-Fluor Cytotoxicity assay
[Step] [Parameter] [Value] [Description]
1. Reagent; 5 uL; 2500 lymphoblastoid cells/well
2. Time; 5 hr; 37 C incubation
4. Controls; 23 nL; Tetraoctylammonium bromide 6.4pM to 92 uM
5. Time; 16 hr; 37 C incubation
6. Reagent; 5 uL; MuliTox-Fluor Assay reagent
7. Time; 60 min; Room Temperature
8. Detection; live-cell fluorescence (Ex/Em=405/510); EnVision plate reader
Keywords: cell viability, cytotoxicity, lymphoblastoid cell line, fluorescence, NTPHTS, NTPHTS_NCGC, NIEHS, EPA, DSSTox, MLSMR, MLSCN, NIH Roadmap, qHTS, NCGC
Potency is read from the fitted curve at half-maximal effect.

Structure (SMILES) | Potency
CCc1cc(C(N)=S)ccn1 | inactive
NC(N)=NC(N)=NCCc1ccccc1 | inactive
CC1=NN(c2ccccc2)C(=O)C1 | inactive
O=C(N[C@H](CO)[C@H](O)c1ccc([N+](=O)[O-])cc1)C(Cl)Cl | inactive
CN(C)c1ccc(C(=C2C=CC(=[N+](C)C)C=C2)c2ccc(N(C)C)cc2)cc1 | 15.8 µM (active)
CC[C@H](C)C(=O)O[C@H]1C[C@@H](C)C=C2C=C[C@H](C)[C@H](CC[C@@H]3C[C@@H](O)CC(=O)O3)[C@H]21 | inactive
Cc1ccnc2c1NC(=O)c1cccnc1N2C1CC1 | inactive
Cc1nnc(NS(=O)(=O)c2ccc(N)cc2)s1 | inactive
NNC(=O)c1ccncc1 | inactive
Cc1ncc([N+](=O)[O-])n1CCO | inactive
Cc1noc(NS(=O)(=O)c2ccc(N)cc2)c1C | inactive
Cc1cc(NS(=O)(=O)c2ccc(N)cc2)no1 | inactive
C[C@]12C=CC(=O)C=C1CC[C@@H]1[C@@H]2C(=O)C[C@@]2(C)[C@H]1CC[C@]2(O)C(=O)CO | inactive
N=C(N)c1ccc(OCCCCCOc2ccc(C(=N)N)cc2)cc1 | inactive
O=C(O)c1cc(=O)[nH]c(=O)[nH]1 | inactive
CC(=O)[C@H]1CC[C@H]2[C@@H]3CCC4=CC(=O)CC[C@]4(C)[C@H]3CC[C@]12C | inactive
COc1ccc2cc3[n+](cc2c1OC)CCc1cc2c(cc1-3)OCO2 | inactive
